# DT40 TDP1 no CPT: qHTS for Inhibitors of human tyrosyl-DNA phosphodiesterase 1 (TDP1): qHTS in cells in absence of CPT | DT40 Tdp1-/- hTDP1 cells, no CPT, ATP luminescence, 48 h | Potency, µM (doses to about 46.2 µM), for inactives: at the top dose activity change, negative = growth inhibition, usual class: inhibitors | 15% of 420,000 active; note: potency is the fitted concentration of half-maximal effect; nearly all actives have a fitted effect of over 55% in size
#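 Growth kinetics read by CellTiter-Glo luminescence after ≥48 hr at 37 °C. Cells: DT40 Tdp1-/- stably carrying human TDP1, 400 per well, compound exposure in the absence of CPT (DMSO vehicle).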
# ELG1 repair inh: blocks ELG1-dependent DNA repair in HEK293T cells; HEK293T ELG1-luciferase reporter, luminescence, 16 h; DNA damage induced by 5-fluorouridine; Potency, µM (series often up to 46.1 µM), for inactives: at the top dose activity change, negative = inhibition, actives largely listed as inhibitors; 2.3% of 330,000 active; AID 504467; note: potency is the fitted concentration of half-maximal effect; nearly all actives have a fitted effect of over 55% in size
#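 Overnight (16 hr) co-exposure of 2,000 cells/well to 5-fluorouridine and compound at 37 °C preceded detection. Luciferase was quantified via ONE-Glo luminescence; loss of signal denotes inhibition.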
# HT1080NT lethal: kills 2HG-producing HT-1080-NT fibrosarcoma cells | HT-1080-NT fibrosarcoma viability, CellTiter-Glo ATP luminescence, 48 h | Potency, µM (top dose mostly 46.1 µM), for the others: at the highest dose activity, negative = less viability, most hits filed as cytotoxic | 1.6% of 360,000 active;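 note: NT is the 2HG producing partner of a matched IDH1 knockdown line; potency is the fitted concentration of half-maximal effect; 0% = DMSO-treated cells and -100% = media-only wells without cells; nearly all actives have a fitted effect of over 55% in size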
#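 Toxicity toward the 2HG-producing NT line was scored as %Activity, normalised to DMSO and no-cell wells, from CellTiter-Glo luminescence after 48 hours' treatment.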
# IL1B secr inh: inflammasome signaling inhibition, IL-1 beta readout | THP-1 LPS/ATP IL-1B secretion, AlphaLISA, 16 h; hits give low values | activity change, % at 57.5 µM | 4.7% of 360,000 active | AID 743279; in the data active = activity change below about -50%; inconclusive = mostly about -30% to -49%
#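 Secreted IL-1B measured by AlphaLISA bead assay after 16 h compound exposure of THP-1 cells; compounds (final up to 57.5 uM) added 1 h before LPS (250 ng/mL) and ATP (1.25 mM) stimulation; lower signal means less secretion.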
# HT1080 IDH1KD tx: toxicity to HT-1080 IDH1 knockdown cells (counter line); 2% of 360,000 active; HT-1080 IDH1 knockdown viability, ATP luminescence, 48 h; AID 686971; Potency, µM (doses to about 46.1 µM), inactives show at the top dose activity, negative = toxicity, hits mostly cytotoxic;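 note: potency is the fitted concentration of half-maximal effect; 0% = DMSO wells and -100% = cell-free medium wells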
#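 Viability of IDH1-knockdown HT-1080 fibrosarcoma cells was assessed by CellTiter-Glo after 48 h at 37 °C with titrated compound; concentration-effect curves were classified by fit quality and response size.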
# DT40 TDP1 CPT: growth inhibition of DT40 Tdp1-/-;hTDP1 cells with camptothecin (screen for TDP1 inhibitors); chicken DT40 Tdp1-/-;hTDP1 cells + 20 nM CPT, ATP luminescence, 48 h; Potency, µM (doses to about 46.2 µM), for inactives: top-dose activity change, negative = growth inhibition, most hits filed as inhibitors; 12% of 420,000 active; note: potency is the fitted concentration of half-maximal effect; nearly all actives have a fitted effect of over 55% in size
#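 Chicken DT40 Tdp1-/- cells complemented with human TDP1, 400 cells/well, exposed to compounds plus 20 nM camptothecin for at least 48 h at 37 C; viability read as ATP content by CellTiter-Glo luminescence.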
# * hit, by the source's call; ? = inconclusive; / = not tested or not shown; [ ] = remark or other dose. Compounds with a hit are over-represented: about 19% of the library has one in this group of screens. Unless noted, calls come from the whole dose curve; as a rule, active = well fitted curve in the direction sought with a large enough effect; inconclusive = small, poorly fitted or top-dose-only effect, or another doubt; inactive = no such curve, though single readings can be large; an effect the other way counts as inactive or inconclusive. Unless noted, % is set by controls: 0 for no effect and ±100 for the full control effect.
SMILES,DT40 TDP1 no CPT,ELG1 repair inh,HT1080NT lethal,IL1B secr inh,HT1080 IDH1KD tx,DT40 TDP1 CPT
CSc1ccc(CCNC(=O)CCc2nnc3ccc(N4CCOCC4)nn23)cc1,-14.3%,20.0%,2.2%,-0.8,-0.8%,-18.8%
CC(NC(=S)NC(=O)c1cccs1)c1ccccc1 (configuration not stated),18.4µM*,-11.4%,-3.3%,?,-20.5%,-6.1%
COc1ccc2cc(-c3[nH]ncc3CN3CCCN(c4ccccc4)CC3)ccc2c1,?,11.1%,?,?,?,23.1µM*
Cn1cccc1C(=O)N1CCC2(CCCN(Cc3ccccc3)C2)CC1,-23.3%,/,/,/,/,-2.2%
Cc1[nH]c2ccccc2c1C(c1ccncc1)N1CCN(c2ccccn2)CC1 (configuration not stated),?,16.5%,-7.9%,47.9,-17.7%,?
CCCCC(=O)OC1CCC2C3CCc4cc(O)ccc4C3CCC12C (configuration not stated),18.4µM*,/,?,1.2,?,?
CC1CCN(C(c2nnnn2CCc2ccccc2)C(C)C)CC1 (configuration not stated),18.4µM*,1.9%,2.1%,-5.9,-4.3%,?
CC(C)(C)OC(=O)NCCCC[C@H](NC(=O)c1nc[nH]c1C(=O)N1CCN(C(=O)OC(C)(C)C)CC1)C(=O)OC(C)(C)C,23.1µM*,-11.8%,-2.4%,-7.6,-7.8%,?
CC(=O)c1cccc(Nc2nc(-c3cccc(C)c3)nc3ccccc23)c1,5.8µM*,/,/,/,/,20.6µM*
Cc1ccc(NC(=S)Nc2ccccn2)c(C)c1,5.17µM*,?,?,-11.0,-9.4%,3.66µM*
C[C@@H]1CN([C@H](C)CO)C(=O)c2cc(C#C[C@@H](C)O)cnc2O[C@H]1CN(C)C(=O)c1ccc(F)cc1,6.7%,/,0.4%,24.2,-7.2%,-2.0%
O=C(Nc1ccc(Cl)cc1Cl)c1cc2ccccc2o1,-15.4%,?,18.2%,16.7,5.9%,-3.5%
CCOC(=O)C1=CCN(S(=O)(=O)c2ccccc2Cl)C1c1ccc(C)cc1 (configuration not stated),18.4µM*,/,0.5%,19.6,-3.6%,25.9µM*
O=C(/C=C1\OCc2ccccc21)c1ccccc1,?,/,0.1%,8.9,-0.1%,?
O=C(c1cccc([N+](=O)[O-])c1)N1CCN(Cc2ccc3c(c2)OCO3)CC1,-0.9%,?,3.7%,3.5,10.9%,3.0%
C=COCCNC(=S)N1CCOCCOCCN(C(=S)NCCOC=C)CCOCC1,3.2%,-3.5%,7.5%,10.6,2.3%,-15.4%
N#Cc1cccc(NC(=O)c2cc(C3CCCCN3C(=O)CCCc3ccccc3)on2)c1 (configuration not stated),?,/,3.7%,?,-5.9%,23.1µM*
Cc1ccc(-n2c(=O)c3c(cnn3C)n(CC(=O)Nc3cc(C)ccc3C)c2=O)cc1,-8.1%,/,/,/,/,-5.1%
CN(c1cccc(NC(=O)CN(c2cccc(Cl)c2)S(=O)(=O)c2ccc(Cl)cc2)c1)S(C)(=O)=O,?,-39.9%,-14.5%,-14.6,-20.3%,?
C=CCN(Cc1cccs1)C(=O)CN1CCN(S(=O)(=O)c2ccc3c(c2)OCCCO3)CC1,?,?,-12.9%,-19.6,-6.5%,?
CCOc1ccc(Nc2nn(-c3ccc(OC(F)(F)F)cc3)nc2C(C)=O)cc1,-7.5%,/,/,/,/,-12.3%
C/[N+]([O-])=C\c1coc2ccccc2c1=O,-14.7%,18.5%,-0.6%,-5.7,-1.8%,7.0%
CCOC(=O)c1cc2ccccc2n1C1CCN(CCc2ccccc2)CC1,7.31µM*,/,?,-18.9,?,9.2µM*
C=C[C@]1(C)C[C@@H](OC(=O)CSC(C)(C)CNC(=O)[C@H](N)C(C)C)[C@]2(C)[C@H](C)CC[C@]3(CCC(=O)[C@H]32)[C@@H](C)[C@@H]1O,0.266µM*,/,/,/,/,0.237µM*
COc1cc(CNc2ccc3[nH]c(=O)[nH]c3c2)ccc1OCc1ccc(C)cc1,?,?,-16.1%,?,?,?
SMILES,DT40 TDP1 no CPT,ELG1 repair inh,HT1080NT lethal,IL1B secr inh,HT1080 IDH1KD tx,DT40 TDP1 CPT
COc1ccc(-c2cc3nc(C)c(CCC(=O)N4CCN(c5ccccc5F)CC4)c(C)n3n2)c(OC)c1,29.1µM*,/,/,/,/,?
COC(=O)c1ccc(NC(=S)Nc2ccccn2)cc1,?,?,1.2%,-1.5,-17.2%,?
O=C(C1CC(=O)N(c2ccc3c(c2)OCCO3)C1)N1CCN(c2ccccc2)CC1 (configuration not stated),-27.6%,-12.1%,15.8%,-15.8,15.2%,-27.0%
COc1ccc(Cl)cc1NC(=O)C(C)n1c(=O)cc(C(F)(F)F)c2c(C)nn(C)c21 (configuration not stated),-24.9%,/,/,/,/,-19.5%
COC(=O)c1[nH]c2ccccc2c1NC(=O)/C=C/c1ccc2c(c1)OCO2,-22.4%,?,-13.0%,19.3,-17.2%,-28.5%
Cc1ccc(CNC(=O)Cn2c(=O)cc(C(F)(F)F)c3c(C)nn(C)c32)cc1,-1.0%,/,/,/,/,-23.3%
CC(=O)Nc1ccc(C(=O)N2CCCC(c3cc(C(=O)Nc4ccccc4)no3)C2)cc1 (configuration not stated),-23.9%,/,19.4%,-6.8,12.5%,?
CC1Oc2cc3oc4c(O)c5c(cc4c(=O)c3c(O)c2C1(C)C)C=CC(C)(C)O5 (configuration not stated),20.6µM*,/,-18.6%,7.1,-16.8%,?
Cc1nnc2c(N3CCN(c4ccccc4)CC3)nc3ccc(C(=O)c4ccccc4)cc3n12,-10.8%,/,/,/,/,7.3%
CC1(C(=O)Nc2ccc3c(c2)OCCO3)CCN1Cc1csc2ccccc12 (configuration not stated),?,/,-22.8%,-14.8,?,?
CCOc1cc(C(=O)NC)cc(Br)c1OC,-10.5%,1.7%,11.4%,17.2,-7.8%,19.8%
